Measurements published in PubChem BioAssay (NCI).
The panel holds about 83,000 compounds, 20% with a hit somewhere; the sample as a whole holds those more often.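 Plates (96-well) were seeded with cells, treated with compound at one concentration, and incubated for 48 hours before percent growth was determined.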 A number with no mark means an inactive call. The source made the active and inactive calls. Rule for the calls: active = growth percent below 10; inactive = the rest.

test system: SF-295 CNS; test: NCI-60 one-dose screen, 48 h (100 = growth as untreated, 0 = no growth, -100 = all killed); conditions: 10 µM unless noted

| Compound | growth |
| --- | --- |
| COc1cc(C=O)ccc1OC1OC(COC(C)=O)C(OC(C)=O)C(OC(C)=O)C1OC(C)=O (stereo not given) | 102% |
| CC1=CCC(OC(=O)C(C)(O)CCC(O)(C(=O)OC2(C)C=CC(O)(C(C)C)CC2)C(C)C)(C(C)C)CC1 (stereo not given) | 101% |
| CC(=O)Nc1cccc(-c2ccc3c(c2)NC(=O)/C3=C\c2ccc[nH]2)c1 | 32.6% |
| CC(C)(C)c1ccc(NS(=O)(=O)c2ccc3nc(NC(=O)c4cnccn4)[nH]c3c2)cc1 | 35% |
| CC(C)(C)c1cc(/C=N/NC(=O)c2ccccc2NC(=O)c2cccs2)c(O)c(C(C)(C)C)c1 | 40% |
| C#CCNC(=O)[C@H](Cc1ccccc1)NC(=O)[C@]12CC[C@@H](C(=C)C)[C@@H]1[C@H]1CC[C@@H]3[C@@]4(C)CCC(=O)C(C)(C)[C@@H]4CC[C@@]3(C)[C@]1(C)CC2 | 73.4% |
| CCCCCCNC(=O)Oc1ccc(/C(=C(\C)c2ccccc2)c2ccc(OCCCN(C)C)cc2)cc1 | 93.7% |
| CC(=O)Nc1ccc(-c2ccc3c(c2)NC(=O)/C3=C\c2ccc[nH]2)cc1 | 87.2% |
| CCCCOc1ccc(/C=N/Nc2cc(C)nc3ccc(Br)cc23)cc1 | -80.3% (active) |
| COc1cc(/C(C)=C(\c2ccc(Cl)cc2)c2ccc(OCCN(C)C)cc2)ccc1F | 89.7% |
| O=C(/C=C/c1ccc(Cl)cc1)c1ccc(NC(=O)N2CCN(c3cc4c(cc3F)c(=O)c(C(=O)O)cn4C3CC3)CC2)cc1 | 108% |
| O=C(c1nc2ccccc2[nH]1)C1C(c2ccc(Cl)cc2)C2CC3CCCC[C@H]3N2[C@@]12C(=O)Nc1cc(Cl)ccc12 (stereo not given in full) | 32.6% |
| O=C(NCCNc1nccc(-c2c(-c3cccc(F)c3)nc3sccn23)n1)c1ccc(Cl)cc1 | 73.8% |
| O=C(CCN1CCCC1)Nc1ccc2c(NCCCc3ccccc3)c3ccccc3nc2c1 | 46.9% |
| N#CC1=C(/N=C/c2ccccc2)Oc2c(ccc3ccccc23)C1c1ccc([N+](=O)[O-])cc1 (stereo not given) | 98.5% |
| Brc1ccc(Nc2csc(-c3ccccn3)n2)cc1 | 88.8% |
| COc1cc(/C(C)=C(\c2ccc(Cl)cc2)c2ccc(OCCN3CCCC3)cc2)ccc1F | 75.2% |
| CC(=O)N1c2ccccc2NC2=C(C(=O)NC2(C)C)C1c1ccco1 (stereo not given) | 96.6% |

| Compound | growth |
| --- | --- |
| CCOC(=O)CSc1nc2ccccc2c(=O)n1Cc1ccc(S(N)(=O)=O)cc1 | 99.4% |
| CCCCOc1ccc(/C(C)=N/Nc2cc(C)nc3ccc(Br)cc23)cc1 | 76.2% |
| COc1cc2c(c(O)c1Cl)C(=O)c1c(O)cc(C[C@H](C)O)cc1[C@H]2[C@H]1c2cc(C[C@H](C)O)cc(O)c2C(=O)c2c1cc(OC)c(Cl)c2O | -14.6% (active) |
| O=C(c1ccccc1)N1N=C(c2ccc(-n3ccc(C(F)(F)F)n3)c(F)c2)CC1c1ccc[nH]1 (stereo not given) | 105% |
| O=C(Nc1ccc(-c2ccc3c(c2)NC(=O)/C3=C\c2ccc[nH]2)cc1)NC1CC1 | 90.8% |
| O=c1ccc(-c2nc(N3CCOCC3)c3ccccc3n2)c[nH]1 | 90.5% |
| COc1cc(/C=C\C(=O)O)ccc1OCc1ccccc1 | 101% |
| COc1ccc(C(C)=O)c(OC)c1 | 110% |
| NC1=NN=C(N)C1=Cc1cc2ccccc2n2nnnc12 | 99.3% |
| C=C1C(=O)O[C@H]2[C@H]1CC/C(CNC(=O)/C=C/c1cccc(OC)c1)=C\CC[C@@]1(C)O[C@@H]21 | 71.8% |
| CNC(=O)c1cc(Cn2nc(C)c(NC(=O)Nc3ccc(Cl)c(C(F)(F)F)c3)c2C)ccn1 | 95.5% |
| Cc1ccc(/C=N/NC(=O)CSc2nc3ccccc3c(=O)n2Cc2ccc(S(N)(=O)=O)cc2)cc1 | 95% |
| O=C(Cc1ccc(/C=C/C(=O)c2ncc[nH]2)cc1)Nc1ccc(Cl)cc1 | 8.31% (active) |
| CCCOC(=O)N[C@H]1CCc2c(Cl)c(OC)c(OC)c(OC)c2-c2ccc(SC)c(=O)cc21 | 17.5% |
| O=S(=O)(NCCCNc1nccc(-c2c(-c3cccc(O)c3)nc3occn23)n1)c1ccc(Cl)cc1 | 116% |
| COc1cc2c(=O)n(CCN(C)C)c3c4cc5c(cc4ccc3c2cc1OC)OCO5 | 3.79% (active) |
| C=CC(=O)N[C@@H](/C=C/C(=O)OCC)Cc1ccc(-c2cc(Cl)cc(Cl)c2)cc1 | 21.8% |
